In the library only some 2.4% were active in any assay of this set; here they are far more common.
PREPL inhibitor: inhibitors of human prolyl oligopeptidase-like enzyme PREPL; inhibition, % at 5.96 µM; 320,000 compounds, 0.68% hits; recombinant PREPL, fluorescence polarization activity-based probe; Q4J6C6; in the data active means inhibition above about 43%
Target sequence (Q4J6C6 whole entry, looked up): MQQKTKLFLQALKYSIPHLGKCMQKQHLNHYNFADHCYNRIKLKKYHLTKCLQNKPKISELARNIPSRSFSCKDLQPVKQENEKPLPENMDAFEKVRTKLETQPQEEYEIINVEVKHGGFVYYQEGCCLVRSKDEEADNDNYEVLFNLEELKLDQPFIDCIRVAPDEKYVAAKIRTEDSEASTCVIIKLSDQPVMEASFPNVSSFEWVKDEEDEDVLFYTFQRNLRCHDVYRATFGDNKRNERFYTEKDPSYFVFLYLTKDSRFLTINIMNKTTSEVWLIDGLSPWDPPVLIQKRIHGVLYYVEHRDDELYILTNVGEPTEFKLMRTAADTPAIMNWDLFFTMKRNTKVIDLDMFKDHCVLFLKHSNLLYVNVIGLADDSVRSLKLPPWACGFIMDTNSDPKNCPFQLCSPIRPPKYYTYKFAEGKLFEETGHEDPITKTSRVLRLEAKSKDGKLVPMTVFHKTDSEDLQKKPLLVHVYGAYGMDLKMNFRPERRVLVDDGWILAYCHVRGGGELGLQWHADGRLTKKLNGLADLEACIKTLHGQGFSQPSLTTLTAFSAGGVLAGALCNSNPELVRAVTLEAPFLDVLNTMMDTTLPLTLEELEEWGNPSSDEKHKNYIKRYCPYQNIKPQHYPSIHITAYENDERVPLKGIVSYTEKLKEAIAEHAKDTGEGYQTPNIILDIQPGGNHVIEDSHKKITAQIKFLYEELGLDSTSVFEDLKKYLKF
NadD inh: inhibitors of Staphylococcus aureus NadD. purified NadD enzyme, colorimetric absorbance read-out. inhibition, % at 20 µM. 360,000 compounds, 0.78% hits. AID 602399; in the data active means inhibition above about 26%
PP5 primary: inhibitors of human protein phosphatase 5 (PP5). purified PP5c, OMFP substrate fluorescence. inhibition, % at 6.7 µM. 320,000 compounds, 0.18% hits. AID 1987;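 active means inhibition above the campaign's mean inhibition across all tested compounds plus 3 SD, cut at about 9.5% in these data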
PP1 counter: PP1-alpha (human) inhibition in PP5 counter-screen; purified PP1alpha, OMFP fluorescence; inhibition, % at 6.7 µM; 320,000 compounds, 0.9% hits; AID 2235;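 active means inhibition above the mean inhibition of all tested compounds plus 3 SD, computed separately for each screening campaign, cut at about 15% in these data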
Rpn11 block: inhibitors of human proteasome Rpn11; inhibition, % at 20 µM; 360,000 compounds, 0.59% hits; human 26S proteasome, Ub4-pepOG fluorescence polarization; 20S core pre-blocked with epoxomicin; AID 588493; O00487;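 active means inhibition at 20 µM, scaled to each plate's controls, above about 33%, limit read from the data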
PP1 inh confirm: human PP1 phosphatase inhibition, confirmation; shares compounds with PP1 counter; purified PP1alpha, OMFP substrate fluorescence; inhibition, % at 6.7 µM; 1,900 compounds, 52% hits;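 active means mean PP1 inhibition above a set limit taken from the earlier primary screen, cut at about 15% in these data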
PP5 counter: PP5 phosphatase inhibition, counter-screen for PP1 inhibitors. inhibition, % at 6.7 µM. purified PP5c, OMFP fluorescence. 1,900 compounds, 4% hits. shares compounds with PP1 counter. AID 2360;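 active means mean PP5 inhibition over triplicate wells above about 9.5% taken from the earlier PP1 screen, limit read from the data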
Of the large screens only hits and unclear results are named; the others gave an inactive call (follow-up assays come after a bar, where shown); ! = repeats disagree.

N#Cc1c(-c2ccccc2)nc(SCc2ccc(Cl)cc2)[nH]c1=O	PP1 counter 18 | PP1 inh confirm inactive | PP5 counter inactive
CCC(=O)Nc1nnc(/C=C/c2ccc(OC)cc2)s1	PP1 counter 22 | PP1 inh confirm inactive | PP5 counter inactive
CCOC(=O)c1coc(C(=O)OCC)c1C(=O)OCC	none (no result: PREPL inhibitor, PP5 primary, PP1 counter)
Cc1cc(C)c(/C=N/NC(=O)c2nnn(-c3nonc3N)c2CN2CCC(C)CC2)c(C)c1	none
COC(=O)c1ccc(CNC(=O)c2ccc(COc3ccccc3)cc2)cc1	PP1 counter 26.1 | PP1 inh confirm 23.8 | PP5 counter inactive
Cc1cccc(NC(=O)CN2C(=O)N/C(=C/c3cc(C)n(-c4cccnc4)c3C)C2=O)c1	none
Cc1ccc(Cc2c(-c3ccc(Cl)cc3)nc3c(Cl)cc(C(F)(F)F)cn23)cc1	none (no result: PREPL inhibitor, PP5 primary, PP1 counter)
COCc1cc(CN2CCCC2)c(O)c2ncccc12	none
CCOC(=O)C1=C(c2ccccc2)N=c2s/c(=C\c3ccco3)c(=O)n2C1c1cccs1 (centres undefined)	PP1 counter 20.9 | PP1 inh confirm 19.0 | PP5 counter inactive
Cc1ccc(NC(=O)CSc2nc(NS(=O)(=O)c3ccccc3)cc(=O)[nH]2)cc1	PP1 counter 21.7 | PP1 inh confirm inactive | PP5 counter inactive
CN1CCN(C(c2ccc(Br)cc2)c2cc(Cl)c3cccnc3c2O)CC1 (centres undefined)	PP1 counter 24.1 | PP1 inh confirm inactive | PP5 counter inactive
Cc1cc(C)cc(C(=O)OCC(=O)Nc2ncccn2)c1	none
CCOc1ccccc1NC(=O)COC(=O)C12CC3CC(CC(O)(C3)C1)C2	none (no result: PREPL inhibitor, PP5 primary, PP1 counter)
O=C(Nc1nnc(C2CC2)o1)c1ccc(S(=O)(=O)N2CCCc3ccccc32)cc1	PP1 counter 33 | PP1 inh confirm 31 | PP5 counter inactive
C#CCOCCOCCOCCNc1nc(N2CCN(C(=O)C(Cc3cc4ccccc4[nH]3)n3cc(C(N)Cc4ccc(O)cc4)nn3)CC2)nc(N2CCN(C(=O)C(CCC(=O)O)n3cc(C(N)C(C)CC)nn3)CC2)n1 (centres undefined)	none
COC(=O)c1ccc(NC(=O)c2ccc3c(c2)NC(=O)C2CCCN32)cc1 (centres undefined)	PP1 counter 34 (no result: NadD inh, Rpn11 block) | PP1 inh confirm 27 | PP5 counter inactive
CCc1nc2ccc(C(=O)NCCCN3CCCC3=O)cn2c1N(C)C(=O)c1cccc(OC)c1	none (no result: PREPL inhibitor, PP5 primary, PP1 counter)
COc1cc(NC(=O)COc2ccccc2[N+](=O)[O-])ccc1NC(=O)c1ccco1	PP1 counter 20 | PP1 inh confirm 19 | PP5 counter inactive
O=[N+]([O-])c1ccccc1/C=C/C=N/Nc1nc(N2CCCCC2)nc(N2CCCCC2)n1	none
Cc1cc2nc(-c3ccc(C#N)cc3)c(Cc3cccc(F)c3)n2c(C)c1Br	none (no result: PREPL inhibitor, PP5 primary, PP1 counter)
COc1ccc(NS(=O)(=O)c2cc3c(cc2C)N(C(C)=O)CCO3)cc1OC	none
CCOC(=O)C1=C(c2ccccc2)NC(N)=NC1c1ccc(OCc2ccc(C(=O)OC)cc2)cc1 (centres undefined)	PP1 counter 43.8 | PP1 inh confirm 31.4 | PP5 counter inactive
CN(C)CCCNc1nc(N)c([N+](=O)[O-])c(NC2CCCCC2)n1	none
Cc1ccc(NC(=O)c2ncn(CC(=O)NCc3ccccc3)n2)cc1C	none (no result: PREPL inhibitor, PP5 primary, PP1 counter)
COc1ccc(NC(=O)CC(c2ccco2)C(C)C)cc1 (centres undefined)	none
O=C(Nc1nc(-c2ccccn2)cs1)c1ccc(S(=O)(=O)N2CCCCC2)cc1	PP1 counter 29 (no result: NadD inh, Rpn11 block) | PP1 inh confirm 27 | PP5 counter inactive
Cc1ccccc1NC(=O)C(=O)NNC(=O)COc1ccc2ccccc2c1	PP1 counter 18 | PP1 inh confirm inactive | PP5 counter inactive
COCCn1c(=N)c(C(=O)NCCc2ccccc2)cc2c(=O)n3cccc(C)c3nc21	none
O=C(CCN1C(=O)/C(=C\c2ccccc2)SC1=S)Nc1ccc(C(=O)O)cc1	PP1 counter 20 | PP1 inh confirm inactive | PP5 counter inactive
CC(C)N1C(=O)CSC1c1ccc(Br)cc1 (centres undefined)	PP1 counter 87 | PP1 inh confirm inactive | PP5 counter inactive
COc1ccc(C2SCC(=O)N2C)cc1 (centres undefined)	none
COc1ccc(-c2ccc3c(N)c(C(=O)c4cccc(OC)c4)sc3n2)cc1	PP1 counter 29.8 | PP1 inh confirm 25.5 | PP5 counter inactive
COc1ccc(NC(=O)Nc2cc(NC(=O)Nc3ccc(OC)cc3)c(C)nc2C)cc1	PP1 counter 18 | PP1 inh confirm 21 | PP5 counter inactive
CCCCCN(C(=O)CCC(=O)OCC(=O)c1ccc(C(C)CC)cc1)c1c(N)n(CCCC)c(=O)[nH]c1=O (centres undefined)	PP1 counter 29 | PP1 inh confirm inactive | PP5 counter inactive
CCn1c(SCC(=O)Nc2cccc(NC(=O)c3cccs3)c2)nnc1-c1ccncc1	none
COc1ccc(NC(=O)CSc2nc(O)cc(=O)n2-c2ccccc2OC)cc1	PP1 counter 21.2 | PP1 inh confirm inactive | PP5 counter inactive
O=C(O)c1n[nH]c2c1CC(C1CCCCC1)CC2 (centres undefined)	PP1 counter 19.2 | PP1 inh confirm inactive | PP5 counter inactive
COc1ccc(NC(=O)NNC(=O)C(O)(c2ccccc2)c2ccccc2)cc1	PP1 counter 21 | PP1 inh confirm inactive | PP5 counter inactive
CC1CCN(S(=O)(=O)c2ccc3c(c2)NC(=O)CS3)CC1	none
COc1cccc(NC(=O)N(C)C[C@H]2Oc3cc(Br)ccc3S(=O)(=O)N([C@H](C)CO)C[C@H]2C)c1	none (no result: PREPL inhibitor, PP5 primary, PP1 counter)
COc1ccc(C(=O)/C=C/Nc2cccc(C)n2)cc1OC	PP1 counter 35 | PP1 inh confirm inactive | PP5 counter inactive
Cc1ncc(CN2CCCC(C(=O)Nc3ccc(-c4cccc(F)c4)cc3)C2)n1C (centres undefined)	none
O=C1NCN(c2ccccc2)C12CCN(CCCC(c1ccc(F)cc1)c1ccc(F)cc1)CC2	PP1 counter 19 | PP1 inh confirm inactive | PP5 counter inactive
COc1ccc(NC(=O)CCCNC(=O)c2ccc(Cl)cc2)cc1OC	none
COc1ccccc1-c1nnc(NC(=O)c2ccc(S(=O)(=O)N(C)Cc3ccccc3)cc2)o1	PP1 counter 21 (no result: NadD inh, Rpn11 block) | PP1 inh confirm 31 | PP5 counter inactive
CC(C)Cn1c(N)c(C(=O)COC(=O)/C=C/c2ccccc2)c(=O)n(C)c1=O	PP1 counter 37 | PP1 inh confirm inactive | PP5 counter inactive
CCOc1ccc(S(=O)(=O)NCCc2ccccn2)cc1	none (no result: PP5 primary, PP1 counter)
COC(=O)C(NC(=O)CCc1nnc2ccc(N3CCC(C)CC3)nn12)C(C)C (centres undefined)	PP1 counter 30.6 | PP1 inh confirm inactive | PP5 counter inactive

Screens: PubChem, several laboratories
